# The list is not random: actives were taken first. Their share in the collection is about 10%.
# NPR1 antag – antagonists of human natriuretic peptide receptor Npr1 | HEK293 hNpr1 GloSensor cGMP, ANP-stimulated luminescence | Potency, µM (top dose mostly 46.3 µM), most hits filed as inhibitors | 1.6% of 76,000 active | AID 1347048; calls by dose curve; also: nearly all actives have a fitted effect of over 60% in size
#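 HEK293 cells stably expressing human Npr1 and cGMP GloSensor pGS-40F, loaded 2 h with 2% GloSensor reagent, given compound 30 min at room temperature. Luminescence read before and 20 min after 0.1 nM hNppA.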
# Luciferase inh – blocks purified firefly luciferase enzyme activity | Potency, µM (top dose mostly 115 µM), actives largely listed as inhibitors | 2.5% of 76,000 active | AID 1347043 | P08659 | purified P. pyralis luciferase, luminescence, biochemical; also: nearly all actives have a fitted effect of over 65% in size
# Target sequence (P08659 whole entry, looked up): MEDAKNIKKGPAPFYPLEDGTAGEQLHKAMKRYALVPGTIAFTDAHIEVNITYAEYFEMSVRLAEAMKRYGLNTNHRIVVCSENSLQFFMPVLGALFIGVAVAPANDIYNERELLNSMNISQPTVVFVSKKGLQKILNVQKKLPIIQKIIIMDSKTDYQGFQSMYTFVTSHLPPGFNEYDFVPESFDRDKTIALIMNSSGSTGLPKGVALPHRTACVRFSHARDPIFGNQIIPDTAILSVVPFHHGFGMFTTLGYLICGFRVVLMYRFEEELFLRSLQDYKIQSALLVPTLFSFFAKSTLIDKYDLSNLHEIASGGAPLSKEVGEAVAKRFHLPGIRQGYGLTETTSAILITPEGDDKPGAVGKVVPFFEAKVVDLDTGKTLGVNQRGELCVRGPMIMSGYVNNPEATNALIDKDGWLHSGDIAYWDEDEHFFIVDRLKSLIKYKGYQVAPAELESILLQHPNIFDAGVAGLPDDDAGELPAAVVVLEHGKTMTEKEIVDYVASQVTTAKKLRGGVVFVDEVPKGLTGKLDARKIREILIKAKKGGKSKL
#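 Biochemical qHTS: compound (6-point titration) added to 10uM D-luciferin plus 10uM ATP in Tris acetate pH 7.5 buffer with Mg, Tween-20 and BSA, then purified enzyme at 10nM; light output imaged.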
# HEK cytotox – HEK 293 cell cytotoxicity; 6.6% of 94,000 active; HEK 293 viability, ATP luminescence (CellTiter-Glo), 48-72 h; AID 1345083; Potency, µM (doses to about 115 µM), actives largely listed as inhibitors; also: nearly all actives have a fitted effect of over 60% in size
#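 CellTiter-Glo luminescence (cellular ATP) was read after 48 or 72 hr of compound exposure at 37 degree Celsius. Cells were HEK 293 plated at 250 cells/well.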
# GPT2 inhibitor – blocks human glutamate pyruvate transaminase 2 | 0.25% of 100,000 active | Potency, µM (series often up to 57.7 µM), most hits filed as inhibitors | Recombinant GPT2, coupled pyruvate oxidase/HRP Amplex Red fluorescence; also: nearly all actives have a fitted effect of over 60% in size
#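 Inhibition is scored from Amplex Red fluorescence generated when pyruvate oxidase and HRP act on pyruvate released by GPT2. Reactions contain 10ng/uL enzyme, 250uM a-KG and 2mM L-alanine and run 30 min at room temperature.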
# 3T3 cytotox – kills NIH 3T3 cells; NIH 3T3 viability, CellTiter-Glo ATP luminescence, 48-72 h; Potency, µM (series often up to 96.7 µM), most hits filed as inhibitors; 4.3% of 94,000 active; AID 1345082; also: nearly all actives have a fitted effect of over 55% in size
#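 Mouse fibroblast NIH 3T3 cells, 400 per well, received compound via pintool and were incubated for 48 or 72 hr prior to CellTiter-Glo ATP luminescence measurement.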
# Numbers stand for hits; - = inactive; ? = inconclusive; . = no result shown; [ ] = remark or other dose. Unless noted, calls follow the shape of the dose curve; as a rule, active = well fitted curve in the direction sought with a large enough effect; inconclusive = small, poorly fitted or top-dose-only effect, or another doubt; inactive = no such curve, though single readings can be large; an effect the other way counts as inactive or inconclusive.
SMILES,NPR1 antag,Luciferase inh,HEK cytotox,GPT2 inhibitor,3T3 cytotox
CCOc1ccc(CN2CCN(C/C=C/c3ccccc3OC)CC2CCO)cc1 (centres undefined),-,-,20µM,-,?
COc1ccc(-c2nc(CN3CCC(F)(F)CC3)c(C)o2)c(OC)c1C,-,-,?,-,?
CCCNC(=O)Cn1cccc1-c1nc(-c2ccc(OC)c(F)c2)no1,-,-,-,-,-
CCN1C[C@H]2COc3cc(OC)ccc3[C@H]2N(C(=O)c2ccc(C)cc2)CCC1=O,.,.,-,.,?
CC(C(=O)N1CC(c2noc(COc3ccccc3)n2)C1)c1ccccc1 (centres undefined),.,.,?,-,?
COCCc1noc(-c2nc(-c3ccccc3)no2)n1,-,20µM,-,-,-
CCc1cccc(NC(=O)C2CCN(C(=O)c3nnn4c3COC(c3ccc(OC)cc3)C4)CC2)c1 (centres undefined),-,-,17.8µM,-,?
COCCNC(=O)[C@@H]1Cc2cn(Cc3nccn3C)c3cccc(c23)[C@H](CC(C)C)N1,-,-,40µM,-,-
CN(C)[S+](=O)([O-])c1ccc2c(c1)OCCN(Cc1cccc(F)c1F)C2,-,-,?,-,?
O=C(NCCc1ccccc1F)c1ccc2nnc(-c3cccnc3)n2c1,.,.,-,?,-
COc1ccc(C(=O)NCC2(COc3ccccc3)C[C@@H](O)[C@@H](O)C2)cc1 (some centres undefined),-,-,-,-,45µM
O=C(CCc1cccnc1)N1CC(COc2ccccc2)C2(C1)CN(c1ccccc1)C2 (centres undefined),-,-,89.1µM,-,?
c1ccc(-c2noc(-c3cncnc3NCC3CCCCC3)n2)cc1,-,-,-,-,-
O=C(NC1CCN(Cc2ccc(-c3ccsc3)cc2)C1)c1ccccc1 (centres undefined),.,.,45µM,-,?
COc1ccccc1-c1cccc(CN2CCCC(C(=O)NCC(F)(F)F)C2)c1 (centres undefined),.,.,45µM,-,?
CCc1cccc(NC(=O)CC2CCCN(c3cnn(CC4CC4)c(=O)c3)C2)c1 (centres undefined),-,-,?,-,40µM
COCc1ccc2c(c1)c(OC(C)(C)C(=O)NC1CCOCC1)nn2Cc1ccccc1,-,-,?,-,?
COc1ccc(OC)c(S(=O)(=O)N[C@H]2CO[C@H]3[C@@H]2OC[C@H]3OC(=O)Nc2ccc(C(C)=O)cc2)c1,-,-,-,-,-
O=C(NC1CCc2nnc(C3CC3)n2CC1)c1cc(C2CC2)[nH]n1 (centres undefined),-,-,-,-,-
O=C1CCCCCN1C1CCN(Cc2cccc3ccccc23)CC1,-,-,79.4µM,-,79.4µM
COc1ccc(-c2noc([C@@H]3C[C@H](NC(=O)COCC(=O)O)CN3C)n2)cc1,-,63.1µM,-,-,-
Cc1ccc(C(=O)N2CCCC(n3cc(-c4nc(C5CC5)no4)nn3)C2)s1 (centres undefined),-,-,?,-,-
Cc1cn2nc(C(=O)NCc3ccc(C(C)C)cc3)cc2c(=O)[nH]1,-,14µM,?,-,-
Cc1ccc([S+](=O)([O-])N2CCC(C(=O)N3CCCC(c4nc5ncccc5[nH]4)C3)CC2)cc1 (centres undefined),.,.,28.2µM,-,?
COc1ccccc1-c1ccc(CN2CCCCC2C(=O)NCc2ccc(C(F)(F)F)cc2)cc1 (centres undefined),.,.,?,-,?
SMILES,NPR1 antag,Luciferase inh,HEK cytotox,GPT2 inhibitor,3T3 cytotox
COC(=O)CCNC(=O)C1c2ccccc2C(=O)N(C2CCCC2)C12CCCCC2 (centres undefined),-,-,?,-,?
COCc1ccc2c(c1)c(OC(C)(C)C(=O)NCCN1CCOCC1)nn2Cc1cccnc1,-,-,-,-,?
Cc1ccc(NC(=O)Nc2cccc(-c3ccc(N4CCOCC4)nn3)c2)cc1F,-,?,-,-,-
O=c1c2c(n(Cc3ccccc3)n1-c1ccccc1)CN(Cc1ccc3c(c1)CCO3)CC2,?,-,?,-,?
O=[S+]([O-])(c1cccs1)N1CCC2(CC1)CC(Cc1ccccc1)=NO2,-,-,45µM,-,?
Cn1ncc2c(C(=O)NCc3ccc4c(c3)OCO4)cc(-c3ccccc3C(F)(F)F)nc21,.,.,35µM,.,?
COc1ccc(CN2CCNc3cc(Nc4ccccc4)ncc3C2)cc1O,-,-,100µM,-,79.4µM
